# From PubChem BioAssay (NCATS)
# Results filed as inconclusive are left out. Where a call stands in place of a potency, no number is given. The source made the active and inactive calls. The call rests on the fitted dose curve; in most records, active means well fitted inhibition curve with a large enough effect; inconclusive means small, poorly fitted or top-dose-only effect; inactive means flat fitted curve, though single readings scatter. Peptide text beside a SMILES is read from it.
# Assays:
# Experiment in all cases: qHTS profiling for inhibitors of Plasmodium falciparum proliferation (AID 504749); further: nearly all actives have a fitted effect of over 60% in size
# Settings in all cases: P. falciparum in erythrocytes, SYBR Green DNA, 72 h; series mostly up to 28.7 µM
# [1] = system: CP252
# Method in brief: (§1)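 Parasite proliferation within erythrocytes, 72 h exposure. Endpoint: SYBR Green I fluorescence after overnight lysis at room temperature. Controls: 0.29 uM artemisinin, DMSO.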
# [2] = system: CP256
# Method in brief: as §1
# [3] = system: CP260
# Method in brief: as §1
# [4] = system: CP262
# Method in brief: as §1
# [5] = system: CP265
# Method in brief: as §1
# [6] = system: CP266
# Method in brief: as §1
# [7] = system: CP268
# Method in brief: as §1
# [8] = system: CP269
# Method in brief: as §1
# [9] = system: CP286
# Method in brief: as §1
# [10] = system: CP291
# Method in brief: as §1
# [11] = system: CP297
# Method in brief: as §1
# [12] = system: CP305
# Method in brief: as §1
# [13] = system: CP315
# Method in brief: as §1
# [14] = system: CP325
# Method in brief: as §1
# [15] = system: CP329
# Method in brief: as §1
# [16] = system: CP335
# Method in brief: as §1
# [17] = system: DFO2036
# Method in brief: as §1
# [18] = system: DIV14
# Method in brief: as §1
# [19] = system: DIV17
# Method in brief: as §1
# [20] = system: DIV30
# Method in brief: as §1
# Potency means the concentration at half of the fitted maximal effect.
Structure (SMILES),Potency [1],Potency [2],Potency [3],Potency [4],Potency [5],Potency [6],Potency [7],Potency [8],Potency [9],Potency [10],Potency [11],Potency [12],Potency [13],Potency [14],Potency [15],Potency [16],Potency [17],Potency [18],Potency [19],Potency [20]
CCCCCCCCCCCCCC[n+]1ccc(C)cc1,4.47 µM (active),5.01 µM (active),2.51 µM (active),inactive,4.47 µM (active),4.26 µM (active),1.69 µM (active),1.69 µM (active),1.26 µM (active),4.26 µM (active),4.78 µM (active),2.39 µM (active),4.78 µM (active),3.38 µM (active),4.26 µM (active),4.26 µM (active),4.47 µM (active),1.69 µM (active),1.9 µM (active),4.78 µM (active)
O=C(COc1ccc(Cl)cc1)OCCNC12CC3CC(CC(C3)C1)C2,inactive,inactive,inactive,inactive,inactive,inactive,inactive,inactive,inactive,inactive,,inactive,inactive,inactive,inactive,inactive,inactive,inactive,inactive,
COC(C(=O)C(O)C(C)O)C1Cc2cc3cc(OC4CC(OC5CC(O)C(O)C(C)O5)C(O)C(C)O4)c(C)c(O)c3c(O)c2C(=O)C1OC1CC(OC2CC(OC3CC(C)(O)C(O)C(C)O3)C(O)C(C)O2)C(O)C(C)O1 (centres undefined),0.251 µM (active),0.316 µM (active),0.126 µM (active),2.13 µM (active),0.355 µM (active),2.13 µM (active),1.69 µM (active),1.9 µM (active),0.126 µM (active),1.69 µM (active),2.39 µM (active),1.51 µM (active),3.79 µM (active),3.01 µM (active),2.13 µM (active),0.379 µM (active),0.141 µM (active),1.51 µM (active),1.51 µM (active),3.01 µM (active)
Oc1cc(O)c2c(c1)OC(c1ccc(O)c(O)c1)C(O)C2 (centres undefined),inactive,inactive,inactive,inactive,inactive,inactive,inactive,inactive,inactive,inactive,inactive,inactive,inactive,inactive,inactive,,inactive,inactive,inactive,inactive
C[C@]12CCC(=O)C=C1CC[C@@H]1[C@@H]2[C@@H](O)C[C@@]2(C)[C@H]1CC[C@]2(O)C(=O)COP(=O)(O)O,inactive,inactive,inactive,inactive,inactive,inactive,inactive,inactive,inactive,inactive,inactive,inactive,inactive,inactive,inactive,inactive,inactive,inactive,inactive,inactive
CC(Cc1ccc(O)c(O)c1)C(C)Cc1ccc(O)c(O)c1 (centres undefined),inactive,inactive,inactive,inactive,inactive,inactive,,,,inactive,,inactive,inactive,inactive,inactive,inactive,inactive,,,inactive
CC(NNC(=O)c1ccccc1)c1ccccc1 (centres undefined),inactive,inactive,inactive,inactive,inactive,inactive,inactive,inactive,inactive,inactive,inactive,inactive,inactive,inactive,inactive,inactive,inactive,inactive,inactive,inactive
IC(I)I,inactive,inactive,inactive,inactive,inactive,inactive,inactive,inactive,inactive,,inactive,,inactive,inactive,inactive,inactive,inactive,,inactive,inactive
CC(=O)N[C@@H](CC(=O)O)C(=O)N[C@@H](CCC(=O)O)C(=O)O (Ac-Asp-Glu-OH),inactive,inactive,inactive,inactive,inactive,inactive,inactive,inactive,inactive,inactive,inactive,inactive,inactive,inactive,inactive,inactive,inactive,inactive,inactive,inactive
CC1=C(/C=C/C(C)=C/C=C/C(C)=C/C=C/C=C(C)/C=C/C=C(C)/C=C/C2=C(C)CCCC2(C)C)C(C)(C)CCC1,inactive,inactive,inactive,inactive,inactive,,inactive,inactive,inactive,inactive,inactive,inactive,inactive,inactive,inactive,inactive,inactive,inactive,inactive,inactive
CC[N+](C)(C)Cc1ccccc1Br,inactive,inactive,inactive,inactive,inactive,inactive,inactive,inactive,inactive,inactive,inactive,inactive,inactive,inactive,inactive,inactive,inactive,inactive,inactive,inactive
COC(=O)CCC(=O)CN,inactive,inactive,inactive,inactive,inactive,,inactive,inactive,inactive,inactive,inactive,inactive,inactive,inactive,inactive,inactive,inactive,,inactive,inactive
NC(=O)c1ncn(C2OC(CO)C(O)C2O)n1 (centres undefined),inactive,inactive,inactive,inactive,inactive,inactive,inactive,inactive,inactive,,inactive,inactive,inactive,inactive,inactive,inactive,inactive,inactive,inactive,inactive
CCCC(=O)Nc1ncnc2c1ncn2C1OC2COP(=O)(O)OC2C1OC(=O)CCC (centres undefined),inactive,inactive,inactive,inactive,inactive,inactive,inactive,inactive,inactive,inactive,inactive,inactive,inactive,inactive,inactive,inactive,inactive,inactive,inactive,inactive
